Drawing on PubChem BioAssay (NCI), this text covers growth for 40 molecules.

The structures appear in SMILES notation. The panel holds about 83,000 compounds, 20% with a hit somewhere; the sample as a whole holds those more often.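 Note: values are percent growth. 100 is the growth of untreated cells, values between 100 and 0 indicate rising inhibition; between -100 and 0 indicates cell death.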 The source made the active and inactive calls.

For this experiment, the system named is SN12C renal. The experiment can be described thus: NCI-60 one-dose screen, 48 h (100 = growth as untreated, 0 = no growth, -100 = all killed). The note with it: 10 µM unless noted. On the procedure:
Growth inhibition of the SN12C human tumor cell line is measured as a screen for anti-cancer activity. Cells are grown in 96 well plates and exposed to the test compound for 48 hours. Compounds are tested at a single concentration, which is 10^-5 M for most compounds. The reported endpoint is percent growth (GI% or GIPRCNT), where numbers from 0 - 100% represent growth inhibition, and numbers from -100% - 0 represent cell death. For example, a value of 40 represents 60% growth inhibition. A value of 0 means no net growth occurred over the course of the experiment. A value of -40 indicates 40% of cells at the beginning of the experiment died by the end of the experiment. A value of -100 means all cells are dead at the end of the experiment.
NCI-60 Human Tumor Cell Lines Screen was performed using the standard one-dose NCI protocol, which is described in more detail at https://dtp.cancer.gov/discovery_development/nci-60/default.htm.
Compounds with GIPRCNT values below 10 were considered active. Activity score was based on GIPRCNT using the following formula: […]
Score is 0 for GIPRCNT values of 100 or above, 50 for GIPRCNT values of 0, and 100 for GIPRCNT values of -100.
With `C#CCN(C)CCCOc1ccc(NC(=O)CCCCCCC(=O)NO)cc1Cl`, the growth was 41.2% (inactive).

On to `Cn1cc(-c2nn3cc(-c4ccncc4)nc3s2)c2cc(Br)ccc21`, for which the growth is 67.7% (inactive).

As to `CC1=C(C)C(=O)C(Nc2cccc(C(=O)OC(C)(C)C)c2)=CC1=O`, the growth was 61.3% (inactive).

In the case of `OCC(Nc1ncnc2ccc(-c3cnc4cnccn34)cc12)c1ccccc1` (stereo not given), the growth is 80.7% (inactive).

`C#C[C@]1(O)CC[C@H]2[C@@H]3CC=C4c5sc(NCc6ccccc6)nc5CC[C@]4(C)[C@H]3CC[C@@]21C`: the growth is 83.6% (inactive).

As to `N#Cc1cnc2ccc(-c3cnc4n[nH]nc4c3)cc2c1N1CCc2cc(F)c(Cl)cc21`, the growth is 14.8% (inactive).

Turning to `C[C@]12CC[C@H]3[C@@H](CC=C4C[C@@H](O)CC[C@@]43C)[C@@H]1CC[C@@H]2[C@](C)(O)CCc1cccnc1`, the growth is 79.9% (inactive).

Consider `NC(=S)n1c(=O)n(-c2cccc(C(F)(F)F)c2)c(=O)c2cc(-c3ccc(F)cc3F)ccc21`, for which the growth is -3.03% (active).

`N#C/C(=C\c1cccc2c1OCO2)C(=O)Nc1sc2c(c1C#N)CCCC2`: the growth was 98.3% (inactive).

Take `C=C(C)[C@@H]1CC[C@]2(COP(=O)(OCC)OCC)CC[C@]3(C)[C@H](CC[C@@H]4[C@@]5(C)CC[C@H](OP(=O)(OCC)OCC)C(C)(C)[C@@H]5CC[C@]43C)[C@@H]12`: the growth is 33.4% (inactive).

Take `NC(=O)n1c(=O)n(-c2cccc(C(F)(F)F)c2)c(=O)c2cc(-c3ccc(F)cc3F)ccc21`: the growth is 1.52% (active).

Take `CC(Nc1ncnc2ccc(-c3cnc4cnccn34)cc12)c1ccccc1` (stereo not given): the growth was 51.9% (inactive).

Take `CCN(CC)CCOc1ccc(C(=C(C)c2ccc(OC)cc2)c2ccc(OCCN(CC)CC)cc2)cc1`: the growth is 34.6% (inactive).

For `COc1cc(-c2nc(-c3ccccc3)[nH]c2-c2ccnc(NCCCNS(=O)(=O)c3ccc(C)cc3)n2)ccc1F`, the growth was 89.3% (inactive).

Regarding `CCn1c2ccc(/C=N/N(C)S(=O)(=O)CCN(C)C)cc2c2cc(/C=N/N(C)S(=O)(=O)CCN(C)C)ccc21`, the growth is 33.3% (inactive).

On to `CC1=C(C)C(=O)C(Nc2ccc3c(c2)OCO3)=C(Br)C1=O`, for which the growth is 102% (inactive).

`O=C(N/N=C\c1ccc(F)cc1)c1ccc2nc(-c3ccc(Br)cc3)[nH]c2c1`: the growth is 29.4% (inactive).

Regarding `Nc1ccc(Nc2ncnc3sc4c(c23)CCN(Cc2ccccc2)C4)cc1`, the growth is 96.8% (inactive).

For `Cc1[nH]c(C(=O)Nc2ccc(S(=O)(=O)N3CCCCC3)cc2OCCOCCOCCOCCOCCOCCOCCOCCOCCOc2cc(S(=O)(=O)N3CCCCC3)ccc2NC(=O)c2[nH]c(C)c3c2CCCCC3=O)c2c1C(=O)CCCC2`, the growth was 23.1% (inactive).

As for `CCN(CC)S(=O)(=O)c1ccc(-c2nc(C(Cl)Cl)nc3cc(-c4ccc(F)cc4)nn23)cc1`, the growth is 67.6% (inactive).

As to `CN(C)c1ccc(-c2cc(-c3c[nH]c4ccccc34)nc(N)c2C#N)cc1`, the growth was 43.1% (inactive).

For `CN1CCN(Cc2ccc(NC(=O)c3cncc(C#Cc4cnc5ccc(OCC(F)F)nn45)c3)cc2C(F)(F)F)CC1`, the growth is -75.2% (active).

On to `CN1CCN(c2ccc(Nc3nc(NCCNS(=O)(=O)c4ccc5ccccc5c4)c4sccc4n3)cc2)CC1`, for which the growth was 79.6% (inactive).

For `Cc1cc(=O)oc2cc(OCCCOc3ccc(/C=C/C(=O)Nc4ccc(Br)cc4)cc3)ccc12`, the growth is 89.9% (inactive).

As to `Cn1ncc2c(C(=O)c3ccc(F)cc3)nc(C(C)(C)C)nc21`, the growth is 96.2% (inactive).

`NC1C2CCC1CN(c1cnc(C(=O)Nc3cc(F)cc4cccnc34)cn1)C2` (stereo not given): the growth was 56.1% (inactive).

For the molecule `C/C(=C(\c1ccc(O)cc1)c1ccc(OCCN2CCCCCC2)cc1)c1ccc(Cl)cc1`, the growth is -84.7% (active).

Consider `COC(=O)c1cccc(NC2=C(Cl)C(=O)c3nc(C)ccc3C2=O)c1`, for which the growth was 93.1% (inactive).

On to `Cc1[nH]c(C(=O)Nc2ccccc2OCc2cccc(C(=O)NCCN)c2)cc1Cl`, for which the growth was 93.9% (inactive).

For the molecule `Cn1c(SCC(=O)c2ccc(Br)cc2)nc2ccccc2c1=O`, the growth is 96.6% (inactive).

As to `O=C(CSc1nc2ccccc2c(=O)n1-c1ccccc1)N/N=C/c1ccc(Oc2ccc(Br)cc2)cc1`, the growth is 40.7% (inactive).

Turning to `CCCCN1C(=O)/C(=c2\sc3n(c2=O)C2C(NN=3)N(CC)C(=O)N2CC)c2cc(C)ccc21` (stereo not given), the growth was 97.9% (inactive).

Regarding `Cc1ccc(OCc2occc2C(=O)N2CCOCC2)cc1`, the growth is 103% (inactive).

Regarding `O=C(/C=C/c1cccc(F)c1)c1cccc(OCCCOc2cccc(C(=O)/C=C/c3cccc(F)c3)c2)c1`, the growth is 82% (inactive).

`COc1cc2oc(-c3cccc(NC(=O)[C@@H](N)C(C)C)c3)cc(=O)c2c(OC)c1OC`: the growth was 101% (inactive).

Consider `C#Cc1nc(/C=C/CCCCCCC(=O)NO)cs1`, for which the growth is 90.3% (inactive).

As for `COC(=O)CNC(=O)c1cccc(-c2cc(=O)c3c(OC)c(OC)c(OC)cc3o2)c1`, the growth was 104% (inactive).

Regarding `CC(C)C(/C=C/c1[nH]ncc1-c1cc(Cl)ccc1O)N1CCOCC1` (stereo not given), the growth is 97.7% (inactive).

As to `O=C(CSc1nnc(-c2cccs2)n1-c1ccccc1)Nc1ccccc1`, the growth is 83.5% (inactive).

Regarding `CCCCSC1=C(Cl)CN(c2ccccc2)C1=O`, the growth is 94.6% (inactive).
